Assay [1] concerns the target Protein phosphatase 1D (Homo sapiens) (UniProt O15297). Nature of the assay: RapidFire Mass Spectrometry qHTS Assay for Modulators of WT P53-Induced Phosphatase 1 (WIP1) (AID 1347424).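 Further: amount of dephosphorylated VEPPL-S-QETFS peptide product formed by WIP1; series mostly up to about 63 µM.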 In outline: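 Mass-spectrometric measurement of dephosphorylated peptide after a 5 min room-temperature reaction of 10 nM WIP1 with 2 uM phosphopeptide, following 1 h compound preincubation in 30 mM MgCl2 buffer.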
(Quantitative high-throughput screening tests each substance at several concentrations.)

The target is the same in assay [2]. Nature of the assay: Rhodamine-PBP qHTS Assay for Modulators of WT P53-Induced Phosphatase 1 (WIP1) (AID 1347425). In outline:
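WIP1 (5 nM final) was preincubated with compound for 1 hour at room temperature. It then dephosphorylated 10 uM VEPPL-pS-QETFS peptide in Tris-HCl pH 7.5 with 30 mM MgCl2. Released Pi was detected by 10 uM Rh-PBP fluorescence (ex 525/em 598 nm) read at 1-min intervals for 11 min, as delta f1 - f0.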

The nature of assay [3]: Primary qHTS for inhibitors of La Crosse Virus (LACV) - induced cell death in SH-SY5Y cells (AID 1508616).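 Further: top concentration of the series differs between compounds; higher means more rescue of cells from virus-induced death.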 In outline: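 SH-SY5Y, 6000 cells/well; cpd via pin tool in DMSO; LACV 0.01 MOI; 6 d 37C 5% CO2; ATPLite, 5 min RT; luminescence normalized to ±virus DMSO controls.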
Assay [4] is described as follows: qHTS for inhibitors of adenylyl cyclases using a fission yeast platform: a pilot screen against the NCATS LOPAC library (AID 1347410). A digest of the protocol: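 S. pombe CHP2027 (AC9-GNAS-PDE4D2) carrying PKA-repressed fbp1-GFP, incubated 18 h at 30C in EMM with LOPAC compounds at up to 57 uM. GFP gain-of-signal read by laser scanning cytometry; DMSO negative control.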

Assay [5] is described as follows: Validation qHTS assay for inhibitors of Activation Induced Cytidine Deaminase (AID): UDG Counterscreen signal (AID 1347427). In outline:
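Fluorescence at 560 nm excitation, 665 nm emission reports UDG signal after 250 mM NaOH (2x) addition and 30 min. Enzymes (AID 1 uM, UDG 2 U/mL, at 4/3x) preincubated 10 min with compound, then 4 h with 4x 250 nM DJC20/DJC23 substrate at room temperature.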

Assay [6] deals with Single-stranded DNA cytosine deaminase (Homo sapiens) (UniProt Q9GZX7). Nature of the assay: Validation qHTS assay for inhibitors of Activation Induced Cytidine Deaminase (AID): AID signal (AID 1347429). A digest of the protocol:
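Steps: dispense AID with UDG; pin-transfer compound up to 114 uM final; add DJC20/DJC23 substrate and hold 4 hr at room temperature; add NaOH, hold 30 min; read FRET signal (540/590 nm).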

The target in assay [7] is Calcium and integrin-binding protein 1 (Homo sapiens) (UniProt Q99828). Nature of the assay: Validation qHTS for Identification of Calcium Integrin Binding protein 1 (CIB1) Competitor (AID 1508618). A digest of the protocol:
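Fluorescence polarization with 1 uM CIB1-GST and 100 nM FITC-alphaIIb peptide in HEPES pH 7.4, NaCl, 5 mM CaCl2, Tween20. Compounds at up to 114 uM final, preincubated with protein 15 min; read after 15 min more at RT.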

The nature of assay [8]: qHTS to identify inhibitors of the type 1 interferon - major histocompatibility complex class I in skeletal muscle: primary screen against the NCATS Mechanism Interrogation Plate v5.0 (MIPE) Libary (AID 1347411). Further: potency means the concentration at half of the fitted maximal effect; nearly all actives have a fitted effect of over 65% in size. In outline:
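Seed engineered human myoblasts (HLA-B HiBit) in medium without dexamethasone containing 4 ng/ml IFN-beta; after 1 hr add compound titrations (top 46 uM final). Incubate 24 hrs at 37 C, lyse 10 min with HiBiT reagent, read luminescence.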

Records with an inconclusive call do not appear. Entries that show only a call come without a potency. Active and inactive are the calls of the source. The call rests on the fitted dose curve; in most records, active means well fitted curve in the direction sought with a large enough effect; inconclusive means small, poorly fitted or top-dose-only effect, or another doubt; inactive means no such curve, though single readings can be large; an effect the other way counts as inactive or inconclusive.

Protein phosphatase 1D (Homo sapiens), sequence (O15297 whole entry, looked up): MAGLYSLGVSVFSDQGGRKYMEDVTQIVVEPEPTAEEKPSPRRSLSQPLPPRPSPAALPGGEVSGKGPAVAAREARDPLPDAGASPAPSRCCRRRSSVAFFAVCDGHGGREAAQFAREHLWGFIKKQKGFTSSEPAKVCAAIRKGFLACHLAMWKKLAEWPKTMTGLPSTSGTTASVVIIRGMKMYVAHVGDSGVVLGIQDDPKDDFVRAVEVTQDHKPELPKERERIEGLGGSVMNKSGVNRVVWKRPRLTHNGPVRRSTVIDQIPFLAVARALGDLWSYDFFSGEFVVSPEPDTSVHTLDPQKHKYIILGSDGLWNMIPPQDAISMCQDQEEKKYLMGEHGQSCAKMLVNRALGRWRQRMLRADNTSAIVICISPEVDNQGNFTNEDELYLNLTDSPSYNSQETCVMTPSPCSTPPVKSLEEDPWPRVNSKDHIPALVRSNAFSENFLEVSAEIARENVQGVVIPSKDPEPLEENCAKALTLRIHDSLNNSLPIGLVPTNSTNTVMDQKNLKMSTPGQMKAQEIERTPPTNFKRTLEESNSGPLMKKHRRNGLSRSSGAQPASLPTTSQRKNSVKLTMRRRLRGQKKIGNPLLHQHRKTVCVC
Single-stranded DNA cytosine deaminase (Homo sapiens), sequence (Q9GZX7 whole entry, looked up): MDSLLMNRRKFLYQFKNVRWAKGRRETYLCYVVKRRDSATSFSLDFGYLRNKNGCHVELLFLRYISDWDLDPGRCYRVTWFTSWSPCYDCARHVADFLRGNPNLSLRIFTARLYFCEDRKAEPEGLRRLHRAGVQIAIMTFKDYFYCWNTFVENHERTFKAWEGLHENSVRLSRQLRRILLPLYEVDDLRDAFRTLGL
Calcium and integrin-binding protein 1 (Homo sapiens), sequence (Q99828 whole entry, looked up): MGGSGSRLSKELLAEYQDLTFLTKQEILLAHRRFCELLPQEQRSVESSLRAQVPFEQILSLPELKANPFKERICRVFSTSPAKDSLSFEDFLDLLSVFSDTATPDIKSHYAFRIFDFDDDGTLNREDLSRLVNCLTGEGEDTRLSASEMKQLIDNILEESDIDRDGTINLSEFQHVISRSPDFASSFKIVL

`CNCCCCOc1ccccc1Cc1ccccc1`: in assay [1], the Potency result is “inactive”. For the same molecule, the outcome in assay [2] and in assay [3] was inactive.
For the molecule `C#C[C@]1(O)CC[C@H]2[C@@H]3CCC4=Cc5oncc5C[C@]4(C)[C@H]3CC[C@@]21C`, the Potency result in assay [1] is “inactive”. Also, the molecule was called inactive in assay [2] and in assay [3].
On to `C=C[C@H]1CN2CC[C@H]1C[C@H]2[C@H](O)c1ccnc2ccc(OC)cc12`, for which the Potency result in assay [1] was “inactive”. The molecule was classed as inactive in assay [2] and in assay [3].
For `CCCCCCCCCCCCCCCCO`, the Potency entry in assay [1] is “inactive”. The result in assay [2] and in assay [3] was inactive.
As to `OC[C@H]1O[C@@H](Oc2ccc(O)cc2)[C@H](O)[C@@H](O)[C@@H]1O`, in assay [1], the Potency result is “inactive”. Also, the molecule was classed as inactive in assay [2] and in assay [3].
For `CNCCc1ccccn1`, the Potency entry in assay [1] is “inactive”. In addition, the molecule was classed as inactive in assay [2] and in assay [3].
For `CCOC(=O)c1c(N)sc2c1CCN(Cc1ccccc1)C2`, the Potency entry in assay [1] was “inactive”. The call in assay [2] and in assay [3] was inactive.
Consider `CC(C(=O)O)c1cccc(Oc2ccccc2)c1` (configuration not stated), for which, in assay [1], the Potency entry is “inactive”. The molecule was classed as inactive in assay [2] and in assay [3].
As to `CN1CCN(c2c(F)cc3c(=O)c(C(=O)O)cn4c3c2SCC4)CC1`, in assay [1], the Potency result was “inactive”. Moreover, the result in assay [2] and in assay [3] was inactive.
Take `CCN(CC)CCOc1ccc2c(c1)C(=O)c1cc(OCCN(CC)CC)ccc1-2`: the Potency result in assay [1] was “inactive”. Also, the call in assay [2] was inactive.
For `CCCCC(CC)COC(=O)/C=C/c1ccc(OC)cc1` (configuration not stated), the Potency entry in assay [1] is “inactive”. Besides, the call in assay [2] and in assay [3] was inactive.
Take `CCCCN1C[C@H](O)[C@@H](O)[C@H](O)[C@H]1CO`: in assay [1], the Potency result is “inactive”. The molecule was classed as inactive in assay [2] and in assay [3].
For the molecule `NC1CCN(c2nc3c(cc2F)c(=O)c(C(=O)O)cn3-c2ccc(F)cc2F)C1` (configuration not stated), the Potency entry in assay [1] is “inactive”. Further, the result in assay [2] and in assay [3] was inactive.
In the case of `CCc1ccc(C(=O)C(C)CN2CCCCC2)cc1` (configuration not stated), in assay [1], the Potency entry was “inactive”. For the same molecule, the molecule was called inactive in assay [2] and in assay [3].
As for `OCCOCCN1CCN(C2=Nc3ccccc3Sc3ccccc32)CC1`, the Potency result in assay [1] is “inactive”. In addition, the outcome in assay [2] and in assay [3] was inactive.
In the case of `COc1ccc(S(=O)(=O)N2c3ccc(Cl)cc3[C@@](O)(c3ccccc3Cl)[C@H]2C(=O)N2CCC[C@@H]2C(N)=O)cc1OC`, in assay [1], the Potency entry is “inactive”. Further, the call in assay [2] and in assay [3] was inactive.
As for `NC(N)=NCc1cccc(I)c1`, the result in assay [4], in assay [5], in assay [6], in assay [3] and in assay [7] was inactive.
Consider `CCCCCN=C(N)N/N=C/c1c[nH]c2ccc(OC)cc12`, for which, in assay [8], the Potency was 6.58 µM (active). Also, the Potency result in assay [1] was “inactive”. In addition, the call in assay [2] and in assay [3] was inactive.
In the case of `C=C[C@H]1CN2CC[C@H]1C[C@@H]2[C@@H](O)c1ccnc2ccc(OC)cc12`, the Potency result in assay [1] was “inactive”. Besides, the molecule was called inactive in assay [2] and in assay [3].
For `CN1CCC(OC(c2ccccc2)c2ccccc2)CC1`, the Potency result in assay [1] is “inactive”. In addition, the outcome in assay [2] and in assay [3] was inactive.
Regarding `CCN1CCN(C(=O)N[C@@H](C(=O)N[C@@H]2C(=O)N3C(C(=O)O)=C(CSc4nnnn4C)CS[C@H]23)c2ccc(O)cc2)C(=O)C1=O`, the Potency entry in assay [1] was “inactive”. The molecule was called inactive in assay [2] and in assay [3].
As for `COc1ccc(C(Cl)=C(c2ccc(OC)cc2)c2ccc(OC)cc2)cc1`, the Potency result in assay [1] was “inactive”. The result in assay [2] and in assay [3] was inactive.
Consider `CC(C)Cc1ccc(CC(=O)O)cc1`, for which, in assay [1], the Potency entry is “inactive”. For the same molecule, the call in assay [2] and in assay [3] was inactive.
Turning to `NCCNc1cccc2ccccc12`, the Potency entry in assay [1] was “inactive”. Moreover, the result in assay [2] and in assay [3] was inactive.
Take `CN=C(N)NCCC[C@H](N)C(=O)O`: the molecule was called inactive in assay [4], in assay [5], in assay [6], in assay [3] and in assay [7].
Take `Nc1ccc(C(=O)NCC(=O)O)cc1`: the Potency entry in assay [1] was “inactive”. For the same molecule, the result in assay [2] and in assay [3] was inactive.
`CN1CCN(C2=Nc3cc(F)ccc3Cc3ccccc32)CC1`: the Potency result in assay [1] was “inactive”. Moreover, the outcome in assay [2] and in assay [3] was inactive.
In the case of `c1ccc(CC2=NCCN2)cc1`, the Potency result in assay [1] is “inactive”. For the same molecule, the molecule was classed as inactive in assay [2] and in assay [3].
`CC(=O)OCC(=O)[C@H]1CC[C@H]2[C@@H]3CCC4=CC(=O)CC[C@]4(C)[C@H]3CC[C@]12C`: the Potency entry in assay [1] was “inactive”. In addition, the result in assay [2] and in assay [3] was inactive.
With `Cc1cc(-c2ccccc2)nnc1NCCN1CCOCC1`, in assay [1], the Potency entry was “inactive”. The outcome in assay [2] and in assay [3] was inactive.
As for `CC(=O)NCCCCCC(=O)O`, the Potency entry in assay [1] is “inactive”. Moreover, the outcome in assay [2] and in assay [3] was inactive.

Source of the values: PubChem BioAssay (NCATS).
